# Results as given in PMC5540273 (PLoS ONE, 2017).
# Values joined by “and” are separate entries in the source; they are usually repeats but may differ in a detail not shown here. Identical values can stand only once. Like-named read-outs stand apart in the source and are kept apart here.
# Tests used:
# DMPK = settings: concentration: 1 μM, replicates: in singlicate, n = 1
# DRAK1 = system: T1, DRAK1; settings: concentration: 1 μM, replicates: in singlicate, n = 1
# T1 construct: gene STK17A
# DRAK2 = system: T2, DRAK2; settings: concentration: 1 μM, replicates: in singlicate, n = 1
# T2 construct: gene STK17B
# DYRK1A = settings: concentration: 1 μM, replicates: in singlicate; n = 1
# DYRK1B = settings: concentration: 1 μM, replicates: in singlicate, n = 1
# DYRK2 = settings: concentration: 1 μM, replicates: in singlicate, n = 1
# EGFR = settings: concentration: 1 μM, replicates: in singlicate, n = 1
# EIF2AK1 = settings: concentration: 1 μM, replicates: in singlicate, n = 1
# EPHA1 = settings: concentration: 1 μM, replicates: in singlicate, n = 1
# EPHA2 = settings: concentration: 1 μM, replicates: in singlicate, n = 1
# 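Note: KINOMEscan kinase panel screen.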
Structure (SMILES),%Inh (DMPK) [%],%Inh (DRAK1) [%],%Inh (DRAK2) [%],%Inh (DYRK1A) [%],%Inh (DYRK1B) [%],%Inh (DYRK2) [%],%Inh (EGFR) [%],%Inh (EIF2AK1) [%],%Inh (EPHA1) [%],%Inh (EPHA2) [%],%Inh (DMPK; 1 µM),%Inh (DRAK1; 1 µM),%Inh (DYRK1B; 1 µM),%Inh (DYRK2; 1 µM),%Inh (EGFR; 1 µM),%Inh (EPHA1; 1 µM),%Inh (EPHA2; 1 µM),%Inh (DRAK2; 1 µM),%Inh (EIF2AK1; 1 µM)
O=c1cc(N2CCOCC2)nc2n(Cc3cccc(F)c3)ccn12 [GSK2297430],12,5,0,26,0,5,32,0,14,9,,,,,,,,,
CC(C)(CN)c1nc(-c2ccc(Cl)c(O)c2)c(-c2ccncc2)[nH]1.O=C(O)C(F)(F)F [SB-477794],,,0,0,,,,0,,,0% and 98.6%,0% and 5%,0% and 5%,0% and 5%,70% and 47%,97.1% and 95.8%,26% and 33%,,
Cc1c2ccc(N(C)c3ccnc(Nc4cccc(S(N)(=O)=O)c4)n3)cc2nn1Cc1ccccc1.Cl.Cl [GW787226],8,3,16,0,0,0,5,0,21,4,,,,,,,,,
CNc1ncnc2[nH]ncc12 [SKF-18355],0,10,0,0,0,37,0,0,0,0,,,,,,,,,
Nc1nc(-c2ccc3c(N)n[nH]c3c2)cc(N2CCCC2)n1 [GSK2227430],0,73,0,9,4,37,2,0,0,12,,,,,,,,,
O=C(NCCNc1ccnc(Nc2ccc(F)cc2)n1)Nc1ccccc1F [GSK1379880],0,0,0,15,6,12,22,0,19,0,,,,,,,,,
COc1cc2c(cc1OCCN1CCN(C)CC1)ncc1c3ccc(C#N)cc3[nH]c21,0,100,100,94.6,62,60,0,0,0,0,,,,,,,,,
CCc1ccnc(/C=C/c2n[nH]c3cc(Sc4ccccc4C(=O)NC)ccc23)c1,6,12,0,8,4,0,0,14,0,0,,,,,,,,,
c1ccc(-c2n[nH]cc2-c2ccnc3ccccc23)nc1 [GW271431],2,19,18,17,20,0,35,14,16,4,,,,,,,,,
Cc1cn2c(=O)cc(N3CCOCC3)nc2n1Cc1cccc(Cl)c1Cl [GSK2334006],12,0,12,20,36,0,45,2,51,21,,,,,,,,,
COc1ccc(Nc2ncc(C#N)c(Nc3ccccc3C(N)=O)n2)cc1N1CCN(C)CC1.Cl [GSK1558669],88,99.1,83,99.8,87,99.1,92.7,48,92.9,80,,,,,,,,,
CC(C)(C)n1cnc2c(N)ncnc21 [SKF-97359],9,0,6,0,61,0,39,0,0,0,,,,,,,,,
[2H]C([2H])(c1cccc(C(F)(F)F)c1C)n1ccn2c(=O)nc(N3CCOCC3)cc12 [GSK2336394],0,0,0,16,0,1,28,0,12,8,,,,,,,,,
C[C@@H](Oc1cc(-n2cnc3ccc(NC(=O)NC(C)(C)C)cc32)sc1C(N)=O)c1ccccc1Cl [GSK346294],0,0,0,0,0,15,32,0,4,0,,,,,,,,,
Cl.Cl.Cl.Fc1ccc(-c2ncn(C3CCNCC3)c2-c2ccnc(Nc3ccccc3)n2)cc1 [SB-238039],28,,,0,,,,,0,0,,9% and 3%,6% and 7%,11% and 0%,90.1% and 72%,,,18% and 6%,0% and 1%
CN(C1=C(c2ccccc2)C(=O)NC1=O)c1ccccc1 [SB-334860],0,3,0,10,9,10,27,6,6,1,,,,,,,,,
